Test results published in PubChem BioAssay (NCATS).
Several values for one entry are separate records, joined by “and”; a condition that tells them apart may be missing. Equal entries are not always repeated. Inconclusive results are not listed. More than one record can exist for a structure, and the calls need not agree. A number with no mark means an inactive call. Activity calls are given as the source filed them. Unless noted, calls follow the shape of the dose curve; as a rule, active = well fitted curve in the direction sought with a large enough effect; inconclusive = small, poorly fitted or top-dose-only effect, or another doubt; inactive = no such curve, though single readings can be large; an effect the other way counts as inactive or inconclusive.

Tests used:
[1] = biological target: Cellular tumor antigen p53 (Homo sapiens) (UniProt P04637); assay: Primary qHTS for small molecule compounds that upregulate eGFP-tagged delta133p53alpha (in N-terminal) cells. (AID 2060322); settings: NCI-H358 eGFP-delta133p53alpha fluorescence, 24 h; activation: hits give high values; also: nearly all actives have a fitted effect of over 75% in size; also: potency is read from the fitted curve at half-maximal effect;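 as to activation: 0% = DMSO vehicle and 100% = reference activator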
How it was run: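 NCI-H358 cells pre-induced 24 h with 10 ng/ml doxycycline to express N-terminal eGFP-delta133p53alpha, then dosed 24 h at 37C without doxycycline; fixed, Hoechst-stained, GFP intensity by laser scanning cytometry, normalized to DMSO (0%) and 57.5 uM 5-azacytidine (100%).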

[2] = biological target: Cellular tumor antigen p53 (Homo sapiens) (UniProt P04637); assay: Primary qHTS for small molecule compounds that upregulate eGFP-tagged delta133p53alpha (in C-terminal) cells. (AID 2060324); settings: NCI-H358 delta133p53alpha-eGFP (C-terminal tag), GFP fluorescence imaging, 24 h; series mostly up to 57.5 µM; also: potency is read from the fitted curve at half-maximal effect
How it was run: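 In this qHTS, GFP-tagged delta133p53alpha levels are measured in fixed NCI-H358 cells after 24 h compound exposure at 37 °C. The cells are pre-induced with 100 ng/ml doxycycline, and signal is normalized to DMSO-treated wells as 0%.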

[3] = biological target: Aldehyde dehydrogenase, mitochondrial (Homo sapiens) (UniProt P05091); assay: qHTS for Inhibitors of the Aldehyde Dehydrogenase Family (ALDH2) Validation screens (AID 2061302; active = well fitted inhibition curve with a large enough effect; title and protocol of this record describe different tests; also: potency is read from the fitted curve at half-maximal effect); settings: ALDH inhibition qHTS; series mostly up to 42.6 µM
[4] = BET inhibitor-based combinations targeting novel dependencies in MECOM-rearranged (r) AML: SET-2 cell line (AID 2202231); settings: SET-2 AML cells viability, CellTiter-Glo luminescence, 48 h; viability: hits give low values, concentration not given here; also: nearly all actives have a fitted effect of over 35% in size; also: potency is read from the fitted curve at half-maximal effect;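 as to viability: plate controls were DMSO treated cells for no effect and wells without cells for full effect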
How it was run: (§1)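 A 48 hr incubation preceded viability reading by CellTiter-Glo, with 15 min room-temperature development. Dose series had 11 points; normalization used DMSO and empty wells; AUC was computed and mean-centered per line as Z-AUC.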

[5] = BET inhibitor-based combinations targeting novel dependencies in MECOM-rearranged (r) AML: HNT-34 cell line (AID 2202234); settings: HNT-34 AML viability, CellTiter-Glo luminescence, 48 h; series mostly up to 46 µM; also: nearly all actives have a fitted effect of over 35% in size; also: potency is read from the fitted curve at half-maximal effect
How it was run: (§2)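 Each compound is tested in an 11-point concentration series against 500 seeded cells/well for 48 hr. The luminescent viability signal is normalized to DMSO and blank wells, then reduced to AUC and a cell-line-centred Z-AUC.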

[6] = BET inhibitor-based combinations targeting novel dependencies in MECOM-rearranged (r) AML: UCSD-AML1 cell line (AID 2202235); settings: UCSD-AML1 AML cells viability, CellTiter-Glo, 48 h; series mostly up to 46 µM; also: nearly all actives have a fitted effect of over 40% in size; also: potency is read from the fitted curve at half-maximal effect
How it was run: as §2

[7] = BET inhibitor-based combinations targeting novel dependencies in MECOM-rearranged (r) AML: AML-191 cell line (AID 2202236; also: nearly all actives have a fitted effect of over 35% in size; also: potency is read from the fitted curve at half-maximal effect); settings: AML-191 viability, CellTiter-Glo luminescence, 48 h; series mostly up to 46 µM
How it was run: as §1

[8] = BET inhibitor-based combinations targeting novel dependencies in MECOM-rearranged (r) AML: AML-194 cell line (AID 2202237; also: nearly all actives have a fitted effect of over 40% in size; also: potency is read from the fitted curve at half-maximal effect); settings: AML-194 (MECOM-r AML) viability, CellTiter-Glo, 48 h; series mostly up to 46 µM
How it was run: as §1

[9] = biological target: Aldehyde dehydrogenase, mitochondrial (Homo sapiens) (UniProt P05091); assay: qHTS for Inhibitors of the Aldehyde Dehydrogenase Family (ALDH2) Confirmatory screens (AID 2061303; active = well fitted inhibition curve with a large enough effect; title and protocol of this record describe different tests; also: % is scaled to controls: 0 for no effect and ±100 for the full control effect; nearly all actives have a fitted effect of over 45% in size); settings: ALDH inhibition qHTS; series mostly up to 45.4 µM
[10] = qHTS for Inhibitors of the Aldehyde Dehydrogenase Family (ALDH1A2, ALDH1A3, ALDH2, ALDH3A1) (AID 2061307); settings: ALDH inhibition qHTS; series mostly up to 50.3 µM; also: % is scaled to controls: 0 for no effect and ±100 for the full control effect; nearly all actives have a fitted effect of over 50% in size
[11] = biological target: Retinaldehyde dehydrogenase 3 (Homo sapiens) (UniProt P47895); assay: qHTS for Inhibitors of the Aldehyde Dehydrogenase Family (ALDH1A3) Confirmatory screens (AID 2061311); settings: ALDH inhibition qHTS; series mostly up to 46 µM; also: nearly all actives have a fitted effect of over 60% in size
[12] = biological target: Aldehyde dehydrogenase 1A1 (Homo sapiens) (UniProt P00352); assay: qHTS for Inhibitors of the Aldehyde Dehydrogenase Family (ALDH1A1) Confirmatory screens (AID 2061316); settings: ALDH inhibition qHTS; series mostly up to 47.3 µM; also: nearly all actives have a fitted effect of over 65% in size
[13] = BET inhibitor-based combinations targeting novel dependencies in MECOM-rearranged (r) AML: OCI-AML3 cell line (AID 2202232); settings: CellTiter-Glo luminescence, 48 h; Potency: OCI-AML3 viability; series mostly up to 46 µM; also: potency is read from the fitted curve at half-maximal effect; nearly all actives have a fitted effect of over 35% in size
How it was run: as §1

[14] = biological target: Retinal dehydrogenase 2 (Homo sapiens) (UniProt O94788); assay: qHTS for Inhibitors of the Aldehyde Dehydrogenase Family (ALDH1A2) Confirmation screens (AID 2061314); settings: ALDH1A2 enzyme inhibition qHTS confirmation; series mostly up to 45.9 µM; also: % is scaled to controls: 0 for no effect and ±100 for the full control effect; nearly all actives have a fitted effect of over 65% in size
[15] = biological target: Aldehyde dehydrogenase, mitochondrial (Homo sapiens) (UniProt P05091); assay: qHTS for Inhibitors of the Aldehyde Dehydrogenase Family (ALDH2) Primary screen (AID 2061308); settings: ALDH2 enzyme inhibition qHTS, 1536-well; series mostly up to 56 µM;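 also: plate controls were vehicle for no effect and reference inhibitor for full effect; nearly all actives have a fitted effect of over 55% in size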
[16] = biological target: Retinaldehyde dehydrogenase 3 (Homo sapiens) (UniProt P47895); assay: qHTS for Inhibitors of the Aldehyde Dehydrogenase Family (ALDH1A3) Primary screen (AID 2061315); settings: ALDH inhibition qHTS; series mostly up to 56 µM;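 also: plate controls were DMSO vehicle for no effect and reference inhibitor for full effect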
[17] = biological target: Retinaldehyde dehydrogenase 3 (Homo sapiens) (UniProt P47895); assay: qHTS for Inhibitors of the Aldehyde Dehydrogenase Family (ALDH1A3) Validation screen (AID 2061312); settings: ALDH1A3 enzyme inhibition qHTS validation, fluorescence; series mostly up to 84.7 µM; also: % is scaled to controls: 0 for no effect and ±100 for the full control effect; nearly all actives have a fitted effect of over 45% in size
[18] = BET inhibitor-based combinations targeting novel dependencies in MECOM-rearranged (r) AML: MV-4-11 cell line (AID 2202233); settings: MV-4-11 AML viability, CellTiter-Glo luminescence, 48 h; series mostly up to 46 µM; also: potency is read from the fitted curve at half-maximal effect; nearly all actives have a fitted effect of over 45% in size
How it was run: as §2

Chain of Cellular tumor antigen p53 (Homo sapiens) (P04637 whole entry, looked up): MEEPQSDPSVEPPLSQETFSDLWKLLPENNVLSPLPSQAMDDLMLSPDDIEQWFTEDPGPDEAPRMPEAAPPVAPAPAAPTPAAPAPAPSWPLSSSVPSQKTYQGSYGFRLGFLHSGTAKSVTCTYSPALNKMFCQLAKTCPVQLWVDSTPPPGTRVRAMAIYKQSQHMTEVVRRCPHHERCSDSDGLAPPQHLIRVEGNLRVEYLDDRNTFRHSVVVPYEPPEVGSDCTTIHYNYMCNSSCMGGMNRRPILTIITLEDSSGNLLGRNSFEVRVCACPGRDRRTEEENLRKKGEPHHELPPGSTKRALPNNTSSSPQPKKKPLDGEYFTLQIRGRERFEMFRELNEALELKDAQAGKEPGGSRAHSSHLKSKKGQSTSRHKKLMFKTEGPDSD

Cc1cccc(C)c1NC(=O)CN1CCCC1
activation [1]: 10%

CC1(C)O[C@@H]2[C@@H](CO[C@@]3(COS(N)(=O)=O)OC(C)(C)O[C@@H]23)O1
activation [1]: -2.51%

O=C(O)c1ccc(OCCCOc2ccc(C(=O)O)cc2)cc1
activation [1]: -13%

COc1cc(C=O)ccc1O
activation [1]: 5.02%

NCC[C@H](O)C(=O)N[C@@H]1C[C@H](N)[C@@H](O[C@H]2O[C@H](CN)[C@@H](O)[C@H](O)[C@@H]2O)[C@H](O)[C@@H]1O[C@H]1O[C@H](CO)[C@@H](O)[C@H](N)[C@@H]1O
activation [1]: -2.51%

C[C@H]1[C@H](NC(=O)C(=NOC(C)(C)C(=O)O)c2csc(N)n2)C(=O)N1S(=O)(=O)O
activation [1]: -31.5%

CC(N)CCCC(C)(C)O (stereo unspecified)
activation [1]: -2.82%

C#C[C@]1(O)CC[C@@H]2[C@@H]3CCc4cc(O)ccc4[C@H]3CC[C@@]21C
activation [1]: 18.7%

COc1cc([C@@H]2c3cc4c(cc3[C@@H](O[C@@H]3O[C@@H]5CO[C@@H](c6cccs6)O[C@@H]5[C@H](O)[C@@H]3O)[C@H]3COC(=O)[C@H]23)OCO4)cc(OC)c1O
activation [1]: -12.2%

CCOC(=O)Nc1ccc(NCc2ccc(F)cc2)nc1N
Potency [1]: 2.19 µM (active) | activation [1]: -4.52% and 42.2% | Potency [2]: 13.5 µM (active) | Potency [3]: 5.01 µM (active) | viability [4]: 107% | Potency [5]: inactive | Potency [6]: inactive | Potency [7]: inactive | Potency [8]: inactive

Cc1nc(-c2ccc(Cl)cc2)oc1COC(C)(C)C(=O)O
activation [1]: 1.67%

COc1cc(C=CC(=O)O)ccc1O
activation [1]: -12.5%

CCN(CC)CCOc1ccc(Nc2ncc3cc(-c4c(Cl)cccc4Cl)c(=O)n(C)c3n2)cc1
Potency [1]: 5.44 µM (active) | activation [1]: -1.41% | Potency [2]: 26.9 µM (active) | Potency [3]: inactive | Potency [9]: inactive | Potency [10]: inactive | Potency [11]: inactive | Potency [12]: inactive | Potency [4]: 3.72 µM (active) | Potency [13]: 2.63 µM (active) | Potency [5]: 0.0295 µM (active) | Potency [6]: 2.95 µM (active) | Potency [7]: 2.35 µM (active) | Potency [8]: 2.95 µM (active)

CCCSS/C(CCO)=C(\C)N(C=O)Cc1cnc(C)nc1N
Potency [1]: 30.9 µM (active)

CC(=O)c1ccc2c(c1)N(CCCN1CCC(CCO)CC1)c1ccccc1S2
activation [1]: 0%

CN1C[C@H](C(=O)N[C@]2(C)O[C@@]3(O)[C@@H]4CCCN4C(=O)[C@H](Cc4ccccc4)N3C2=O)C[C@@H]2c3cccc4[nH]cc(c34)C[C@H]21
Potency [1]: 24.6 µM (active) | activation [1]: 7.67% | Potency [3]: inactive

OCCCc1ccccc1
activation [1]: -6.21%

COCC(=O)O[C@]1(CCN(C)CCCc2nc3ccccc3[nH]2)CCc2cc(F)ccc2[C@@H]1C(C)C
Potency [1]: 21.9 µM (active) | activation [1]: 29.4% | Potency [3]: inactive | Potency [9]: inactive | Potency [10]: inactive | Potency [11]: inactive | Potency [14]: inactive | Potency [12]: inactive

O=C1Cc2cc(CCN3CCN(c4nsc5ccccc45)CC3)c(Cl)cc2N1
Potency [1]: 27.6 µM (active) | activation [1]: -69% | Potency [3]: inactive | Potency [15]: inactive | Potency [16]: inactive

CS(=O)(=O)c1cccc(CNc2nc(Nc3ccc4c(c3)CCC(=O)N4)ncc2C(F)(F)F)c1
Potency [1]: 21.3 µM (active) | activation [1]: -20.3% and 55.5% | Potency [3]: inactive | Potency [15]: inactive | Potency [17]: inactive | Potency [16]: inactive | Potency [4]: 16.6 µM (active) | Potency [13]: 20.9 µM (active) | Potency [18]: 0.209 µM (active) | Potency [5]: 9.34 µM (active) | Potency [6]: 10.5 µM (active) | Potency [7]: 9.34 µM (active)

CCN(CC)CCNc1ccc(CO)c2sc3ccccc3c(=O)c12
activation [1]: 28.5%

COCCOC(=O)C1=C(C)NC(C)=C(C(=O)OC(C)C)C1c1cccc([N+](=O)[O-])c1 (stereo unspecified)
Potency [1]: 6.92 µM (active) | activation [1]: -10.6% | Potency [2]: inactive | Potency [3]: inactive | Potency [17]: inactive
